Results reported in PubChem BioAssay (Tox21).
Where “and” joins values, the source holds several entries; their conditions need not be identical. Equal values may be shown once. Values without a mark were called inactive. Inconclusive results are not listed. A call without a number means that no potency is given here. Calls of active or inactive are those of the source. Unless noted, the call rests on the fitted dose curve; in most records, active means well fitted curve in the direction sought with a large enough effect in the repeat runs; inconclusive means weak or mixed curves; inactive means no such curve, though single readings can be large; an effect the other way counts as inactive or inconclusive.

Columns and labels:
[1] = qHTS assay to identify small molecule agonists of the estrogen receptor alpha (ER-alpha) signaling pathway in the presence of an antagonist - cell viability counter screen (AID 1259386);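 further: series mostly up to about 92 µM; cells exposed to compounds for 22 h at 37 °C before the viability read; nearly all actives have a fitted effect of over 30% in size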
Outline: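 Cells are starved of estrogens for 5 days in charcoal-stripped serum, seeded for 24hr and co-treated with ICI-182,780 (10.0nM final) and test compounds. After 22hr at 37C, viability is read as CellTiter-Fluor fluorescence.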

[2] = target: Progesterone receptor (Homo sapiens) (UniProt P06401); assay: qHTS assay to identify small molecule agonists of the progesterone receptor (PR) signaling pathway (AID 1346784; calls by dose curve; further: nearly all actives have a fitted effect of over 30% in size)
Outline: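 Seed PR-UAS-bla HEK 293T cells (2% charcoal-stripped FBS), incubate 6 hr at 37C; add compounds in DMSO, 16 hr at 37C; add LiveBLAzer B/G substrate, 2 hr RT; read fluorescence intensity.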

[3] = target: Progesterone receptor (Homo sapiens) (UniProt P06401); assay: qHTS assay to identify small molecule antagonists of the progesterone receptor (PR) signaling pathway (AID 1346795; active means well fitted inhibition curve with a large enough effect in the signal ratio in the repeat runs, not every such curve was filed as active; the % refers to the signal ratio)
Outline: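 Screening used a GripTite HEK293T line with PR-responsive UAS-beta-lactamase. Cells were challenged with compound in the presence of 1 nM R5020 final for 16 hr at 37C; B/G FRET substrate, 2 hr room temperature, fluorescence.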

[4] = qHTS assay to identify small molecule antagonists of the progesterone receptor (PR) signaling pathway - cell viability counter screen (AID 1346798); further: series mostly up to about 92 µM; nearly all actives have a fitted effect of over 50% in size
Outline: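 Measures cytotoxicity in parallel with the PR antagonist reporter read: HEK293T PR-UAS-bla cells get compound and R5020 for 16 hr, and remaining viable cells are quantified by CellTiter-Glo luminescence.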

[5] = qHTS assay to identify small molecule antagonists of the TGF-beta/Smad signaling pathway - cell viability counter screen (AID 1346824); further: nearly all actives have a fitted effect of over 50% in size
Outline: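 SBE-bla HEK 293T cells, incubated overnight, then compound plus 0.25 ng/mL TGF-beta1 (stock added) for 5 hr at 37 C. Viability was read in the same wells by CellTiter-Glo luminescence after 30 min at room temperature.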

[6] = qHTS assay to identify small molecule agonists of the TGF-beta/Smad signaling pathway - cell viability counter screen (AID 1346829); further: top concentration of the series differs between compounds; nearly all actives have a fitted effect of over 45% in size
Outline: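 In parallel with the Smad reporter read, viability of HEK 293T cells stably carrying SBE-bla is quantified by ATP luminescence following 5 hr compound treatment.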

[7] = qHTS assay to identify small molecule agonists of the TGF-beta/Smad signaling pathway (AID 1346859; active means well fitted activation curve with a large enough effect in the signal ratio in the repeat runs, not every such curve was filed as active; the % refers to the signal ratio; further: series mostly up to about 77 µM)
Outline: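 Beta-lactamase reporter activity downstream of Smad binding elements was measured in stably transfected HEK 293T cells; compounds were incubated for 5 hr, substrate for 2 hr at room temperature.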

[8] = target: Thyrotropin-releasing hormone receptor (Homo sapiens) (UniProt P34981); assay: qHTS assay to identify small molecule antagonists of the thyrotropin-releasing hormone receptor (TRHR) signaling pathway (AID 1346877; active means well fitted inhibition curve with a large enough effect in the repeat runs, not every such curve was filed as active; further: series mostly up to about 51 µM)
Outline: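 Cells (TRHR-HEK293) are plated and kept 18 h at 37 °C/5% CO2. A calcium-sensitive dye is added for 2 h, compound follows for 5 min at room temperature, and TRH is then given at 1 nM final.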

[9] = target: Thyrotropin-releasing hormone receptor (Homo sapiens) (UniProt P34981); assay: qHTS assay to identify small molecule agonists of the thyrotropin-releasing hormone receptor (TRHR) signaling pathway (AID 1346891; calls by dose curve;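 further: HEK293 cells expressing TRHR with calcium dye readout; series mostly up to about 58 µM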)
Outline: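 Overnight-plated (18 h, 37 °C, 5% CO2) TRHR-Hek293 cells; 2 h calcium dye at 37 °C; compound in DMSO; 3-min kinetic fluorescence read.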

[10] = Human pregnane X receptor (PXR) small molecule agonists, qHTS cell viability counter screen (AID 1346977); further: nearly all actives have a fitted effect of over 50% in size; further: potency means the concentration at half of the fitted maximal effect
Outline: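 After a 5hr pre-incubation, PXR-Luc HepG2 cells received compounds plus positive control in DMSO and were kept 24hr at 37C. Cell viability was quantified by fluorescence from CellTiter-Fluor added for the final hour.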

[11] = Caspase-3/7 induction in HepG2 cells by small molecules, qHTS assay (AID 1346978); further: nearly all actives have a fitted effect of over 15% in size
Outline: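 Wild-type HepG2 cells, 2,000/well, settled 5 hr at 37 C and 5% CO2, then compound-treated for 17 hr; caspase-3/7 activity read by luminescent Caspase-Glo 3/7 after 30 min at room temperature.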

[12] = Caspase-3/7 induction in CHO-K1 cells by small molecules, qHTS cell viability counter screen (AID 1346979); further: nearly all actives have a fitted effect of over 35% in size; further: potency means the concentration at half of the fitted maximal effect
Outline: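 Multiplexed with Caspase-Glo 3/7 in CHO-K1 cells, this counter screen added CellTiter-Fluor after 16hr of compound exposure and recorded fluorescence 1hr later.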

[13] = Caspase-3/7 induction in CHO-K1 cells by small molecules, qHTS assay (AID 1346980); further: nearly all actives have a fitted effect of over 15% in size
Outline: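 Wild-type CHO-K1 cells exposed to compounds for 17hr at 37 C, 5% CO2. Caspase-3/7 activity then measured by Caspase-Glo 3/7 luminescence after 30min at room temperature.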

[14] = target: Nuclear receptor subfamily 1 group I member 2 (Homo sapiens) (UniProt O75469); assay: Human pregnane X receptor (PXR) small molecule agonists, qHTS assay (AID 1346982); further: nearly all actives have a fitted effect of over 35% in size; further: potency means the concentration at half of the fitted maximal effect
Outline: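 Agonist mode qHTS: PXR-Luc HepG2 cells plated 5 hr before DMSO-dissolved compounds were pinned in, cultured 24 hr at 37 C, 5% CO2; ONE-Glo luminescence readout.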

[15] = target: Acetylcholinesterase (Homo sapiens) (UniProt P22303); assay: Acetylcholinesterase (AChE) small molecule antagonists: colormetric cell-based qHTS assay (AID 1347395; calls by dose curve; further: nearly all actives have a fitted effect of over 30% in size; further: potency means the concentration at half of the fitted maximal effect)
Outline: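 In this cell-based qHTS, attached SH-SY5Y cells were treated with test chemicals for 30 min, after which acetylthiocholine hydrolysis was followed by DTNB colour development over 90 min at 37 C.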

[16] = Caspase-3/7 induction in HepG2 cells by small molecules, qHTS cell viability counter screen (AID 1346981); further: nearly all actives have a fitted effect of over 30% in size; further: potency means the concentration at half of the fitted maximal effect
Outline: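 Steps: seed 2,000 HepG2 cells per well; incubate 5 hr at 37 C; pin-add compounds in DMSO; incubate 16 hr; add CellTiter-Fluor; after 1 hr at 37 C and 5% CO2, read fluorescence.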

[17] = target: Nuclear receptor subfamily 1 group I member 2 (Rattus norvegicus) (UniProt Q9R1A7); assay: Rat pregnane X receptor (rPXR) activation by small molecules, qHTS assay (AID 1346983); settings: rPXR luciferase reporter cells, One-Glo luminescence, 24 h; stronger effect = higher value; further: nearly all actives have a fitted effect of over 20% in size
Outline: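 Cell-based rPXR activation assay: rPXR cells, 2,000 per well, rested 5hr at 37 C, then exposed to compounds in DMSO for 24 hr at 37 C. Luciferase activity read by One-Glo luminescence after 30 min at room temperature.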

[18] = target: Nuclear receptor subfamily 1 group I member 2 (Homo sapiens) (UniProt O75469); assay: CYP3A4 induction through human pregnane X receptor (PXR) by small molecules, qHTS assay (AID 1346984); further: nearly all actives have a fitted effect of over 40% in size
Outline: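 Steps: seed DPX-2 cells, 5 hr at 37C; pin-transfer compounds; 24 hr at 37C; add Luciferin-IPA (3uM final), 3 hr at 37C; add One-Glo, 30 min RT; read luminescence.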

[19] = target: Nuclear receptor subfamily 1 group I member 2 (Homo sapiens) (UniProt O75469); assay: Human pregnane X receptor (PXR) activation by small molecules, qHTS assay (AID 1346985); further: nearly all actives have a fitted effect of over 40% in size
Outline: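 DPX-2 cells (HepG2 co-transfected with a PXR response element and a CYP3A4-promoter luciferase construct) were seeded at 2,000 per well, rested 5 hr at 37C, then exposed to DMSO-dissolved compounds for 24 hr. Activation was read as luciferase luminescence.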

[20] = qHTS assay to identify small molecule agonists of the progesterone receptor (PR) signaling pathway - cell viability counter screen (AID 1346799; calls by dose curve; further: nearly all actives have a fitted effect of over 45% in size)
Outline: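 Using the same plates as the PR reporter screen, HEK293T PR-UAS-bla cells received compounds for 16 hr at 37C and were then lysed with CellTiter-Glo; luminescence was read 30 min later at room temperature.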

Nuclear receptor subfamily 1 group I member 2 (Homo sapiens), sequence (O75469 whole entry, looked up): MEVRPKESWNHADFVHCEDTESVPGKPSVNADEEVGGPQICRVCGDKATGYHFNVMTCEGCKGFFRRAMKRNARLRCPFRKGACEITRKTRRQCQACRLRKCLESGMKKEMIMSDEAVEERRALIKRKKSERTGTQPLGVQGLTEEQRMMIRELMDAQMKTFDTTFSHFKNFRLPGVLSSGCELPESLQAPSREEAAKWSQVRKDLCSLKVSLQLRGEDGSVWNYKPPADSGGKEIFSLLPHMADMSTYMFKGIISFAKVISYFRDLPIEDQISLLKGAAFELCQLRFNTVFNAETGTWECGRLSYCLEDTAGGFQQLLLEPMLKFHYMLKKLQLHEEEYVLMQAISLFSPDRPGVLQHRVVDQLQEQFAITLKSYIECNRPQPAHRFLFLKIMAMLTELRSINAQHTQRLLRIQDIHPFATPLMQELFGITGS
Progesterone receptor (Homo sapiens), sequence (P06401 whole entry, looked up): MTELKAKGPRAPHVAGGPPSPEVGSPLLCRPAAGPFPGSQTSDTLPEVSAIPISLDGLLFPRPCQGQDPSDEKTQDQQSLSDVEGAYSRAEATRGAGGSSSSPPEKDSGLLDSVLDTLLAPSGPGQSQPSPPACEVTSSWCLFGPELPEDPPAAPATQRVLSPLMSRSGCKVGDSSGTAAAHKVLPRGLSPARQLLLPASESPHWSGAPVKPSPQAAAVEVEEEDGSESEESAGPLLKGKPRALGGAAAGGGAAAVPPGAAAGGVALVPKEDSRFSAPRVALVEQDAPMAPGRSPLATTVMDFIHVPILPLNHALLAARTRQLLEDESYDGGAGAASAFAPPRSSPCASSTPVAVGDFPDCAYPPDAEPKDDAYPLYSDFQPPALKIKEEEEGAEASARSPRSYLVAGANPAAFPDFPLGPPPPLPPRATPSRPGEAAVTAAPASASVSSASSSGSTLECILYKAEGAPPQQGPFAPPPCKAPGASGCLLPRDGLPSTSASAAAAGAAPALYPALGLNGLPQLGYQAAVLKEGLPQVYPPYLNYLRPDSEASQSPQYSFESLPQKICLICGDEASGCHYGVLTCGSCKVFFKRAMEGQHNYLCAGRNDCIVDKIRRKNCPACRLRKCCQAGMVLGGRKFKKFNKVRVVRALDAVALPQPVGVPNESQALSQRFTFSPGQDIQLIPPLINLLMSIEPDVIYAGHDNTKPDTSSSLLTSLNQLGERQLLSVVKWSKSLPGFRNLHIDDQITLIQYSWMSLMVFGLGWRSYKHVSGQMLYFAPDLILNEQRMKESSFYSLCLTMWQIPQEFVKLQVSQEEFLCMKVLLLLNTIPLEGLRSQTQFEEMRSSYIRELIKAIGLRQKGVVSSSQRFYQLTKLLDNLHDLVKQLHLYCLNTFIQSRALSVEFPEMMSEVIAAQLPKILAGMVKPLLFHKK
Acetylcholinesterase (Homo sapiens), sequence (P22303 whole entry, looked up): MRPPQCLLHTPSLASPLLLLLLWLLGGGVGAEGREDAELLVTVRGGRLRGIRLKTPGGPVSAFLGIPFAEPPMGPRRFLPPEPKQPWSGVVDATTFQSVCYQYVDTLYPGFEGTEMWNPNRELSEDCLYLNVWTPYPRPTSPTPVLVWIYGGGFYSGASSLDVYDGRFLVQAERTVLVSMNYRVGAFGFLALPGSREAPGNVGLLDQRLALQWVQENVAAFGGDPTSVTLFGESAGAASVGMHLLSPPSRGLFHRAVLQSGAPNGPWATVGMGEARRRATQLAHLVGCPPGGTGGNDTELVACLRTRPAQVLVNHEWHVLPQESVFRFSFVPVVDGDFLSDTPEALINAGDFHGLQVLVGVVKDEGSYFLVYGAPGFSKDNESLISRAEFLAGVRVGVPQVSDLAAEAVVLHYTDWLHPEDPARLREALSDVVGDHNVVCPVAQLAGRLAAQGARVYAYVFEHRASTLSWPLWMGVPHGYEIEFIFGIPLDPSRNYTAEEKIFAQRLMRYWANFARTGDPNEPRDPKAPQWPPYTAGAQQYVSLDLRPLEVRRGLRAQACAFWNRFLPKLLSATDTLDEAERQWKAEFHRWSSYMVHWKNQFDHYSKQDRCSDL
Thyrotropin-releasing hormone receptor (Homo sapiens), sequence (P34981 whole entry, looked up): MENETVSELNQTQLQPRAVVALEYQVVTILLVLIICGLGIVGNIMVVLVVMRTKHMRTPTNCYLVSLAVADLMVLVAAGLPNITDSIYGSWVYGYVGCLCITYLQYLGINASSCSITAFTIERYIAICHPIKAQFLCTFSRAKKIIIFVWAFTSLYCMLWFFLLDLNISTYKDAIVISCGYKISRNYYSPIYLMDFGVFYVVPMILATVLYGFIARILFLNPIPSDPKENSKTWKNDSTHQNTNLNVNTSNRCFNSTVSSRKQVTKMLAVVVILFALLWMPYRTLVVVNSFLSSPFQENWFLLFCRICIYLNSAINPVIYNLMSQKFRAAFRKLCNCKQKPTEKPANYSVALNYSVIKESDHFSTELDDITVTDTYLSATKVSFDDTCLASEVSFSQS
Nuclear receptor subfamily 1 group I member 2 (Rattus norvegicus), sequence (Q9R1A7 whole entry, looked up): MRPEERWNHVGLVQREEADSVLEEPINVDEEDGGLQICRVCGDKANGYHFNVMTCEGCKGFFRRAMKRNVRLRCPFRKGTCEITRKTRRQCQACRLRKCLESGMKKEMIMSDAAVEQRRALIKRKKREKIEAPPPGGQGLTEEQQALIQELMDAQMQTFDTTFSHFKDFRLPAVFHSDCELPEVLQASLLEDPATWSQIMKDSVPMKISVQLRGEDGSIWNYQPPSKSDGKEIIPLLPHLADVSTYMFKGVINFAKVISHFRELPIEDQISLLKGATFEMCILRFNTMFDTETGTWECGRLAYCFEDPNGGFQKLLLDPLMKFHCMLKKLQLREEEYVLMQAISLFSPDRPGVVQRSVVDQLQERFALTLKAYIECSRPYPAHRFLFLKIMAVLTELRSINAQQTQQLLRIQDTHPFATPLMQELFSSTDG

Row | Structure (SMILES) | Potency [1] | Potency [2] | Potency [3] | Potency [4] | Potency [5] | Potency [6] | outcome [7] | Potency [8] | outcome [9] | Potency [10] | Potency [11] | Potency [12] | Potency [13] | Potency [14] | Potency [15] | Potency [16] | max activation [17] | outcome [18] | Potency [19] | Potency [20]
1 | Cc1nc(N(C)C)nc(OC(=O)N(C)C)c1C | inactive | inactive | inactive | inactive | inactive | inactive | inactive | inactive | inactive | inactive | inactive | inactive | inactive | inactive | 11.2 µM (active) | – | – | – | – | –
2 | O=C(CCl)CCl | inactive | inactive | inactive | inactive | inactive | inactive | inactive | inactive | inactive | inactive | inactive | 50.3 µM (active) and 30.6 µM (active) | inactive | 56.5 µM (active) and 61.1 µM (active) | inactive | – | – | – | – | –
3 | C=CCc1ccc(OC(=O)Cc2ccccc2)c(OC)c1 | inactive | inactive | inactive | inactive | inactive | inactive | inactive | inactive | inactive | – | inactive | inactive | inactive | inactive | inactive | inactive | – | – | – | –
4 | CC(C)(c1ccccc1)c1cc(-n2nc3ccccc3n2)c(O)c(C(C)(C)c2ccccc2)c1 | inactive | inactive | inactive | inactive | inactive | inactive | inactive | inactive | inactive | inactive | inactive | inactive | inactive | inactive | inactive | – | – | – | – | –
5 | C[N+]1(CCF)[C@@H]2CC[C@H]1CC(OC(=O)C(O)(c1ccccc1)c1ccccc1)C2 (stereo partly drawn) | inactive | inactive | inactive | inactive | inactive | inactive | inactive | inactive | inactive | inactive | inactive | inactive | inactive | inactive | inactive | inactive | – | – | – | –
6 | O=C(O)COc1cc(Cl)c(Cl)cc1Cl | inactive | inactive | inactive | inactive | inactive | – | – | – | – | inactive | inactive | inactive | inactive | inactive | inactive | inactive | – | – | – | –
7 | CC(C)OC(=O)Cc1ccccc1 | inactive | inactive | inactive | inactive | inactive | inactive | inactive | inactive | inactive | inactive | inactive | inactive | inactive | inactive | inactive | – | – | – | – | –
8 | CC[N+]1(C)CCCC(OC(=O)C(O)(c2ccccc2)c2ccccc2)C1 (stereo not drawn) | inactive | inactive | inactive | inactive | inactive | – | inactive | – | inactive | inactive | inactive | inactive | inactive | inactive | inactive | inactive | 2.38% | inactive | inactive | –
9 | CCOP(=O)(O)C(N)=O | inactive | inactive | inactive | inactive | inactive | inactive | inactive | inactive | inactive | inactive | inactive | inactive | inactive | inactive | inactive | – | – | – | – | –
10 | COc1ccc(C(O)(c2cncnc2)C2CC2)cc1 (stereo not drawn) | inactive | inactive | inactive | inactive | inactive | inactive | inactive | inactive | inactive | – | inactive | inactive | inactive | inactive | inactive | – | – | – | – | –
11 | c1ccc2c(c1)sc1ccccc12 | inactive | inactive | inactive | inactive | inactive | inactive | inactive | inactive | inactive | inactive | inactive | inactive | inactive | inactive | inactive | – | -3.19% | inactive | inactive | –
12 | CCOP(=O)(SC(C)CC)N1CCSC1=O (stereo not drawn) | inactive | inactive | inactive | inactive | inactive | inactive | inactive | inactive | inactive | – | inactive | inactive | inactive | – | inactive | inactive | – | – | – | –
13 | CCCCNC(=O)OCC#CI | inactive | inactive | inactive | inactive | inactive | inactive | inactive | inactive | inactive | 35.5 µM (active) and 27.3 µM (active) | inactive | 30.5 µM (active) and 27.3 µM (active) | inactive | inactive | inactive | 48.3 µM (active) and 61.1 µM (active) | – | – | – | –
14 | C=CCOCC1CO1 (stereo not drawn) | inactive | inactive | inactive | – | inactive | inactive | inactive | inactive | inactive | inactive | inactive | inactive | inactive | inactive | inactive | inactive | – | – | – | inactive
